Experimental data taken from PubChem BioAssay (NCI).
The panel holds about 83,000 compounds, 20% with a hit somewhere; the sample as a whole holds those more often.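 In brief: 96-well plates, 48 h treatment, single concentration, percent growth endpoint.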 The source made the active and inactive calls. How the source made its calls: active means growth percent below 10; inactive means the rest.

What was measured:
Test in all cases: NCI-60 one-dose screen, 48 h (100 = growth as untreated, 0 = no growth, -100 = all killed)
Conditions in all cases: 10 µM unless noted
SR leukemia = test system: SR leukemia
RPMI-8226 leukemia = test system: RPMI-8226 leukemia
OVCAR-8 ovarian = test system: OVCAR-8 ovarian
OVCAR-5 ovarian = test system: OVCAR-5 ovarian
OVCAR-4 ovarian = test system: OVCAR-4 ovarian
SK-OV-3 ovarian = test system: SK-OV-3 ovarian
IGROV1 ovarian = test system: IGROV1 ovarian
HS 578T breast = test system: HS 578T breast
NCI/ADR-RES ovarian = test system: NCI/ADR-RES ovarian
OVCAR-3 ovarian = test system: OVCAR-3 ovarian

Measured: growth

O=C(COc1ccc(Cl)cc1Cl)N1N=C(c2ccc(Cl)cc2Cl)CC1(O)c1cc(F)c(Cl)cc1Cl (centres undefined)
inactive: SR leukemia 23.2% | RPMI-8226 leukemia 144% | OVCAR-8 ovarian 93.2% | OVCAR-5 ovarian 105% | OVCAR-4 ovarian 116% | SK-OV-3 ovarian 110% | IGROV1 ovarian 69.7% | HS 578T breast 122% | NCI/ADR-RES ovarian 106%

COc1cc(/C=C/C(=O)c2c(C)n([O-])c3cc(C)c(C)cc3[n+]2=O)cc(OC)c1OC
active: IGROV1 ovarian -21.3%
inactive: SR leukemia 29% | RPMI-8226 leukemia 38.8% | OVCAR-8 ovarian 63.2% | OVCAR-5 ovarian 111% | OVCAR-4 ovarian 73.3% | SK-OV-3 ovarian 86.6% | HS 578T breast 69% | NCI/ADR-RES ovarian 72%

CN(C)c1ccc(/C=N/n2c(-c3cc(F)c(Cl)cc3Cl)nn(CN3CCOCC3)c2=S)cc1
inactive: SR leukemia 83.6% | RPMI-8226 leukemia 97.2% | OVCAR-8 ovarian 104% | OVCAR-5 ovarian 92.8% | OVCAR-4 ovarian 106% | SK-OV-3 ovarian 101% | IGROV1 ovarian 104% | HS 578T breast 110% | NCI/ADR-RES ovarian 97.3%

CC(C)(C)NCC(O)COc1c(Br)c(Br)c(Br)c2c1OC(C)(C)C2 (centres undefined)
inactive: OVCAR-4 ovarian 15.3% | SK-OV-3 ovarian 92.1%
active: SR leukemia -61.6% | RPMI-8226 leukemia -72.8% | OVCAR-8 ovarian -54.8% | OVCAR-5 ovarian -73.2% | IGROV1 ovarian -84.2% | HS 578T breast -64.8% | NCI/ADR-RES ovarian -15.9%

CCC1S/C(=N\N=C(/C)c2cc3ccccc3o2)N(c2ccccc2)C1=O (centres undefined)
active: IGROV1 ovarian -12.9%
inactive: SR leukemia 15% | RPMI-8226 leukemia 65.4% | OVCAR-8 ovarian 105% | OVCAR-5 ovarian 106% | OVCAR-4 ovarian 95.1% | SK-OV-3 ovarian 116% | HS 578T breast 98.7% | NCI/ADR-RES ovarian 89%

COC(=O)c1oc2c(C(C)=O)c(OCCCN(C)C)ccc2c1C
inactive: SR leukemia 95% | RPMI-8226 leukemia 97.2% | OVCAR-8 ovarian 111% | OVCAR-5 ovarian 101% | OVCAR-4 ovarian 96.4% | SK-OV-3 ovarian 121% | IGROV1 ovarian 30.1% | HS 578T breast 97.3% | NCI/ADR-RES ovarian 87.4%

c1cncc(-c2nc3ccccc3[nH]2)c1
inactive: SR leukemia 90.6% | RPMI-8226 leukemia 75.3% | OVCAR-8 ovarian 98.4% | OVCAR-5 ovarian 86.5% | OVCAR-4 ovarian 104% | SK-OV-3 ovarian 95.3% | OVCAR-3 ovarian 98.6% | HS 578T breast 78.4%

C[C@H]1C=C(C[C@@H](O)CCCCCCCCCC[C@@H](O)[C@H]2CCC(=O)O2)C(=O)O1
active: IGROV1 ovarian -23.5%
inactive: SR leukemia 114% | RPMI-8226 leukemia 79.9% | OVCAR-8 ovarian 96.7% | OVCAR-5 ovarian 91.7% | OVCAR-4 ovarian 97.6% | SK-OV-3 ovarian 110% | HS 578T breast 128% | NCI/ADR-RES ovarian 99.6%

OC(COc1ccccc1Cl)CN1CCN(c2ccc(Cl)cc2)CC1 (centres undefined)
inactive: SR leukemia 92.3% | RPMI-8226 leukemia 86.6% | OVCAR-8 ovarian 104% | OVCAR-5 ovarian 81.9% | OVCAR-4 ovarian 91.7% | SK-OV-3 ovarian 114% | IGROV1 ovarian 96% | OVCAR-3 ovarian 106% | NCI/ADR-RES ovarian 115%

COc1cc(NC(C)CCCN2C(=O)c3ccccc3C2=O)c2ncccc2c1OC (centres undefined)
inactive: SR leukemia 35.4% | RPMI-8226 leukemia 55.5% | OVCAR-8 ovarian 85.5% | OVCAR-5 ovarian 99.1% | OVCAR-4 ovarian 50.8% | SK-OV-3 ovarian 92.5% | IGROV1 ovarian 63.6% | HS 578T breast 95.7% | NCI/ADR-RES ovarian 90.6%

COc1cc(C(=O)N2CCN(C(=O)c3cc(OC)c(OCc4ccccc4)cc3N)CC2)c(N)cc1OCc1ccccc1
inactive: SR leukemia 81.2% | RPMI-8226 leukemia 179% | OVCAR-8 ovarian 106% | OVCAR-5 ovarian 103% | OVCAR-4 ovarian 103% | SK-OV-3 ovarian 111% | IGROV1 ovarian 106% | HS 578T breast 109% | NCI/ADR-RES ovarian 98.7%

O=C(N/N=C1\SCC(=O)N1c1ccccc1)c1cc(-c2cc3ccccc3o2)nn1-c1ccccc1
inactive: SR leukemia 107% | RPMI-8226 leukemia 66.4% | OVCAR-8 ovarian 107% | OVCAR-5 ovarian 112% | OVCAR-4 ovarian 110% | SK-OV-3 ovarian 116% | IGROV1 ovarian 98.9% | HS 578T breast 109% | NCI/ADR-RES ovarian 108%

Cc1cn(C2CC(N=[N+]=[N-])C(COP(=O)(O)OP(=O)(O)OP(=O)(O)O)O2)c(=O)[nH]c1=O (centres undefined)
inactive: SR leukemia 24.3% | RPMI-8226 leukemia 60.7% | OVCAR-8 ovarian 120% | OVCAR-5 ovarian 93% | OVCAR-4 ovarian 108% | SK-OV-3 ovarian 104% | IGROV1 ovarian 75.5% | HS 578T breast 133% | NCI/ADR-RES ovarian 111%

Cn1c2ccccc2c2ssc(=S)c21
inactive: SR leukemia 103% | RPMI-8226 leukemia 124% | OVCAR-8 ovarian 102% | OVCAR-5 ovarian 99.7% | OVCAR-4 ovarian 89.5% | SK-OV-3 ovarian 119% | HS 578T breast 70.3% | NCI/ADR-RES ovarian 86.8%
active: IGROV1 ovarian -26.5%

C=C(C)[C@@H]1C/C=C(\COC(=O)[C@H](OC(C)=O)C(NC(=O)c2ccccc2)c2ccccc2)CC[C@H]2O[C@]2(C)CC/C=C(\C)CC1 (some centres undefined)
inactive: OVCAR-8 ovarian 86.7% [5 µM] | OVCAR-5 ovarian 88.7% [5 µM] | OVCAR-4 ovarian 62.3% [5 µM] | SK-OV-3 ovarian 87.7% [5 µM] | IGROV1 ovarian 45.9% [5 µM] | HS 578T breast 79.5% [5 µM] | NCI/ADR-RES ovarian 62.9% [5 µM]
active: SR leukemia 3.12% [5 µM] | RPMI-8226 leukemia -6.61% [5 µM]

CC(C)Cn1cnc2c3ccccc3nc(NCn3nc(-c4cc(Cl)cc(Cl)c4Cl)oc3=S)c21
inactive: SR leukemia 25.5% | RPMI-8226 leukemia 74.8% | OVCAR-8 ovarian 98.4% | OVCAR-5 ovarian 88.3% | OVCAR-4 ovarian 88.2% | SK-OV-3 ovarian 109% | IGROV1 ovarian 51% | HS 578T breast 116% | NCI/ADR-RES ovarian 66.4%

S=c1n(CNc2ccc(Cl)nn2)nc(-c2cc(Cl)cc(Cl)c2Cl)n1/N=C/c1ccc(Cl)cc1
inactive: SR leukemia 32.5% | RPMI-8226 leukemia 61.2% | OVCAR-8 ovarian 114% | OVCAR-5 ovarian 100% | OVCAR-4 ovarian 87.5% | SK-OV-3 ovarian 107% | IGROV1 ovarian 76.2% | HS 578T breast 108% | NCI/ADR-RES ovarian 87.4%

CCN(CC)c1ccc(C2CC(c3cc(OC)c(OC)c(OC)c3)=NN2)cc1 (centres undefined)
inactive: OVCAR-5 ovarian 40.6% | OVCAR-4 ovarian 37.2% | IGROV1 ovarian 17.7%
active: SR leukemia -10.8% | RPMI-8226 leukemia -13.1% | OVCAR-8 ovarian 6.48% | SK-OV-3 ovarian 5.94% | HS 578T breast -13.3% | NCI/ADR-RES ovarian -37%

C[C@H]1C=C(C[C@@H](O)CC#CC#CCCCCC[C@@H](O)[C@H]2CCC(=O)O2)C(=O)O1
inactive: SR leukemia 121% | RPMI-8226 leukemia 114% | OVCAR-8 ovarian 110% | OVCAR-5 ovarian 95.6% | OVCAR-4 ovarian 105% | SK-OV-3 ovarian 95.5% | IGROV1 ovarian 54.1% | HS 578T breast 117% | NCI/ADR-RES ovarian 95.5%

COc1cc(-c2nc3sc(C)cn3c2/C=C2\C(=O)Nc3ccccc32)c(Br)c(OC)c1OC
inactive: RPMI-8226 leukemia 28.6% | OVCAR-8 ovarian 65% | OVCAR-5 ovarian 81.6% | OVCAR-4 ovarian 54.4% | SK-OV-3 ovarian 31.2% | HS 578T breast 15.7% | NCI/ADR-RES ovarian 22.9%
active: SR leukemia 3.87% | IGROV1 ovarian -11.8%

N#Cc1c(N)nc2c(c1N)C(c1ccc(Cl)cc1)C1=C(CCCC1=O)N2c1sc2c(c1C#N)CCCC2 (centres undefined)
inactive: SR leukemia 41.8% | RPMI-8226 leukemia 75.5% | OVCAR-8 ovarian 84.4% | OVCAR-5 ovarian 74.8% | OVCAR-4 ovarian 89.9% | SK-OV-3 ovarian 89.1% | IGROV1 ovarian 89.6% | HS 578T breast 86.7% | NCI/ADR-RES ovarian 81.1%

CC(=O)Nc1ccc(OC(=O)c2ccccc2O)cc1
inactive: SR leukemia 96.9% | RPMI-8226 leukemia 101% | OVCAR-8 ovarian 110% | OVCAR-4 ovarian 105% | SK-OV-3 ovarian 105% | IGROV1 ovarian 115% | OVCAR-3 ovarian 110% | HS 578T breast 99.4% | NCI/ADR-RES ovarian 102%

O=C1C(SCCO)=C(SCCO)C(=O)N1c1ccc(-c2ccccc2)cc1
active: SR leukemia -47.6% | RPMI-8226 leukemia -14% | OVCAR-8 ovarian 3.35% | OVCAR-3 ovarian -92% | HS 578T breast -50.7%
inactive: OVCAR-5 ovarian 102% | OVCAR-4 ovarian 10.3% | SK-OV-3 ovarian 106% | NCI/ADR-RES ovarian 104%

O=C(O)c1cc2ccccc2cc1Nc1ccccc1
inactive: SR leukemia 97.8% | RPMI-8226 leukemia 78.4% | OVCAR-8 ovarian 100% | OVCAR-5 ovarian 90.8% | OVCAR-4 ovarian 97.5% | SK-OV-3 ovarian 106% | OVCAR-3 ovarian 108% | HS 578T breast 121% | NCI/ADR-RES ovarian 93%

COc1ccc(C[C@H](N)C(=O)N[C@@H]2[C@@H](CO)OC(n3cnc4c(N(C)C)ncnc43)[C@@H]2O)cc1 (some centres undefined)
active: SR leukemia -37.7% | OVCAR-8 ovarian -52.3% | OVCAR-4 ovarian -32.9% | SK-OV-3 ovarian -25.3% | IGROV1 ovarian -42.3% | OVCAR-3 ovarian -94.7%
inactive: RPMI-8226 leukemia 12.5% | HS 578T breast 11.8% | NCI/ADR-RES ovarian 93.4%

CCOc1ccc(NC(=O)Nc2cc(C(C)C)ccc2C)cc1
active: HS 578T breast 4.79%
inactive: SR leukemia 36.6% | RPMI-8226 leukemia 43.4% | OVCAR-8 ovarian 27.1% | OVCAR-5 ovarian 57.7% | OVCAR-4 ovarian 44.6% | SK-OV-3 ovarian 93.4% | OVCAR-3 ovarian 50.9% | NCI/ADR-RES ovarian 58.7%

CCCCCCCCCCCC(=O)OCCNC(=O)C[n+]1ccccc1
inactive: SR leukemia 104% | RPMI-8226 leukemia 100% | OVCAR-8 ovarian 97.4% | OVCAR-5 ovarian 113% | OVCAR-4 ovarian 105% | SK-OV-3 ovarian 96.7% | OVCAR-3 ovarian 115% | HS 578T breast 139% | NCI/ADR-RES ovarian 113%

COC(=O)Nc1nc2ccc(Sc3ccccc3)cc2[nH]1
active: OVCAR-8 ovarian 9.03% | OVCAR-3 ovarian -78.1% | NCI/ADR-RES ovarian -30.1%
inactive: SR leukemia 14.5% | RPMI-8226 leukemia 42.1% | OVCAR-4 ovarian 49.4% | SK-OV-3 ovarian 13.5% | IGROV1 ovarian 30.4% | HS 578T breast 30.3%

COc1cc(NS(C)(=O)=O)ccc1Cc1c2ccccc2nc2ccccc12
active: SR leukemia -5.52% | OVCAR-8 ovarian 2.44% | OVCAR-3 ovarian -76.6%
inactive: RPMI-8226 leukemia 22% | OVCAR-4 ovarian 38.8% | SK-OV-3 ovarian 18% | IGROV1 ovarian 36.5% | HS 578T breast 48%
